Data on 33 targets can be found in the supplement of paper PMC10849652.

About 8,800 targets were measured; listed, in parts, are those with a hit and a random draw of the rest. About 0.5% of all pairs of compound and target were hits.

Chain of UniProt P49448 (P49448 whole entry, looked up): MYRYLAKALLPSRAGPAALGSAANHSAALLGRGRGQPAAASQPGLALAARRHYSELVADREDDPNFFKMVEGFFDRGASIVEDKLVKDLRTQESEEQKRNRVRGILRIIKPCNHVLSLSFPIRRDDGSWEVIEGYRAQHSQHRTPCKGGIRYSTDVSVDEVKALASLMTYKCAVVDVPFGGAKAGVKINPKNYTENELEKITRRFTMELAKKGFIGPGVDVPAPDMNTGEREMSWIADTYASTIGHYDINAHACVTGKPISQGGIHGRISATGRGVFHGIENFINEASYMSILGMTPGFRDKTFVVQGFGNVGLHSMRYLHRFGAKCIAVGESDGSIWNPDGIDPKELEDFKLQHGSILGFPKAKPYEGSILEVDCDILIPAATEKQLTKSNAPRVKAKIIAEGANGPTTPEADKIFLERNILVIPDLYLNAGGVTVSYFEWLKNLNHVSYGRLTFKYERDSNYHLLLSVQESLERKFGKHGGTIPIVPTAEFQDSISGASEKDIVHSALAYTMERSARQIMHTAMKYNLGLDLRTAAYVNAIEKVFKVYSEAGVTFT
Chain of UniProt Q92769 (Q92769 whole entry, looked up): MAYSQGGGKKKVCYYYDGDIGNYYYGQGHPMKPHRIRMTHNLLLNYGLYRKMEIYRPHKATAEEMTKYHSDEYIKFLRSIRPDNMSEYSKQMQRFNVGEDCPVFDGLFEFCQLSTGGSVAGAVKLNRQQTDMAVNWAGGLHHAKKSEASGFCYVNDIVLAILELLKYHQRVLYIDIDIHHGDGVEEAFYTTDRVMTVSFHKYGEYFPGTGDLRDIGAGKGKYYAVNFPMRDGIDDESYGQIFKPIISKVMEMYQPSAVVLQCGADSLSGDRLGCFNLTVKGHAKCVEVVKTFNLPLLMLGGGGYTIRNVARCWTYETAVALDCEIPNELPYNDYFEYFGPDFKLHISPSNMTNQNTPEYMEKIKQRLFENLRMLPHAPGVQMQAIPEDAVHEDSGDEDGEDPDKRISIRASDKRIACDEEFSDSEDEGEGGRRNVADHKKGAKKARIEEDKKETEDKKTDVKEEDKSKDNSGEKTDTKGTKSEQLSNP
Chain of UniProt Q6NT76 (Q6NT76 whole entry, looked up): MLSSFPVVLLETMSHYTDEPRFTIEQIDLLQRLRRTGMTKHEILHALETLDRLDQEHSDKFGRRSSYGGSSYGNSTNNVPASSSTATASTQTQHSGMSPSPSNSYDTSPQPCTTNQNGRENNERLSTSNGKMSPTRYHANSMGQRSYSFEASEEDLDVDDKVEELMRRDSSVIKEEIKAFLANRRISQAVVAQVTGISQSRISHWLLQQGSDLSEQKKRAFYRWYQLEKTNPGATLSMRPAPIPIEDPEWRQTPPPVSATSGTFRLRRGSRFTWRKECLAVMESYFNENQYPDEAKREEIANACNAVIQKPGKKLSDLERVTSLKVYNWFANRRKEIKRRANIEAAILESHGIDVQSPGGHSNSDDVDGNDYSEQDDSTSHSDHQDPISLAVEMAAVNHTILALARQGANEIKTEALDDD
Chain of UniProt Q14687 (Q14687 whole entry, looked up): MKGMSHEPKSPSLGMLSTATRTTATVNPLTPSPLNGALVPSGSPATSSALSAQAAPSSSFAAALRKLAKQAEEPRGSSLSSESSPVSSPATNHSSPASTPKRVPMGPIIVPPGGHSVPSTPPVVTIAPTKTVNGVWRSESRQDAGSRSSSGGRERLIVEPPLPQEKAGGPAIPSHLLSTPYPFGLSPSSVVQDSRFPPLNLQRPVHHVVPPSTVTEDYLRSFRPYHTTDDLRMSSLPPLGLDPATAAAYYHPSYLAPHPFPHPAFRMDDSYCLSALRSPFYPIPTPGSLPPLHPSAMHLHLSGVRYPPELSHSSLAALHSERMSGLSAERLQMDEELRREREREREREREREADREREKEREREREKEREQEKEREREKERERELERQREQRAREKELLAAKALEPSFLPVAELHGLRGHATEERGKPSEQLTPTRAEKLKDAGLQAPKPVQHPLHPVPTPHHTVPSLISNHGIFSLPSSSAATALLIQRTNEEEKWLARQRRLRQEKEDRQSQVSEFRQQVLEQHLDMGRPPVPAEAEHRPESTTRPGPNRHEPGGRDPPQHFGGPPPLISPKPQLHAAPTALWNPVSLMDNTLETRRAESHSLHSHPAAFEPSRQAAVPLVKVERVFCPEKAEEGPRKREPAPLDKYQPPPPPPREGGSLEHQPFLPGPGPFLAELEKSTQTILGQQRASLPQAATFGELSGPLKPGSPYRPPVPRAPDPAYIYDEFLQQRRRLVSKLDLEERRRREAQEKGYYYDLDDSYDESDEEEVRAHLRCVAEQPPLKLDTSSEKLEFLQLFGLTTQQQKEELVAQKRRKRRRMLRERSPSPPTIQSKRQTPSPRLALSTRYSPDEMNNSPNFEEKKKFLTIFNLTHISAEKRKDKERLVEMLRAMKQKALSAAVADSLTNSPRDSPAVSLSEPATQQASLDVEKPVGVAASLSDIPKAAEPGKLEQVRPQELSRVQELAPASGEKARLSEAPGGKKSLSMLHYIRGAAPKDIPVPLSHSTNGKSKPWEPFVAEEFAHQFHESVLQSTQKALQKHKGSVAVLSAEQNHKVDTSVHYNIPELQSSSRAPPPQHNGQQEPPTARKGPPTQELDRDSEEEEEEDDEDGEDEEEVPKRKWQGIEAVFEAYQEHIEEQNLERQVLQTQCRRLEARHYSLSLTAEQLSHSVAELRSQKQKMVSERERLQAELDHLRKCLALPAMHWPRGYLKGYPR
Chain of UniProt Q13547 (Q13547 whole entry, looked up): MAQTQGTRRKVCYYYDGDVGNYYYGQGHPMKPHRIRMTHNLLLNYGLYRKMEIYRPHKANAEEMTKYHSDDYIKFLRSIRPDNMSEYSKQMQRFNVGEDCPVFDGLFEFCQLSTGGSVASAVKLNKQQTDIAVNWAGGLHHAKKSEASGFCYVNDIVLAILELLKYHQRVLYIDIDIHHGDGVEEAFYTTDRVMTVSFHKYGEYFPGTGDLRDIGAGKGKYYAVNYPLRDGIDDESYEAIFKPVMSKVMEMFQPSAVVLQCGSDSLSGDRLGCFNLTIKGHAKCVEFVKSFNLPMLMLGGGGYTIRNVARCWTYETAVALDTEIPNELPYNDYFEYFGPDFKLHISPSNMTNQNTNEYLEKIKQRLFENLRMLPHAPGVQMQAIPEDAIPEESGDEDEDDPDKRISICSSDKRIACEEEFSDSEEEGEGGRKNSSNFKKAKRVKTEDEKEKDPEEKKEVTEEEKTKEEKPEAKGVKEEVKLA
Chain of UniProt Q9NSE4 (Q9NSE4 whole entry, looked up): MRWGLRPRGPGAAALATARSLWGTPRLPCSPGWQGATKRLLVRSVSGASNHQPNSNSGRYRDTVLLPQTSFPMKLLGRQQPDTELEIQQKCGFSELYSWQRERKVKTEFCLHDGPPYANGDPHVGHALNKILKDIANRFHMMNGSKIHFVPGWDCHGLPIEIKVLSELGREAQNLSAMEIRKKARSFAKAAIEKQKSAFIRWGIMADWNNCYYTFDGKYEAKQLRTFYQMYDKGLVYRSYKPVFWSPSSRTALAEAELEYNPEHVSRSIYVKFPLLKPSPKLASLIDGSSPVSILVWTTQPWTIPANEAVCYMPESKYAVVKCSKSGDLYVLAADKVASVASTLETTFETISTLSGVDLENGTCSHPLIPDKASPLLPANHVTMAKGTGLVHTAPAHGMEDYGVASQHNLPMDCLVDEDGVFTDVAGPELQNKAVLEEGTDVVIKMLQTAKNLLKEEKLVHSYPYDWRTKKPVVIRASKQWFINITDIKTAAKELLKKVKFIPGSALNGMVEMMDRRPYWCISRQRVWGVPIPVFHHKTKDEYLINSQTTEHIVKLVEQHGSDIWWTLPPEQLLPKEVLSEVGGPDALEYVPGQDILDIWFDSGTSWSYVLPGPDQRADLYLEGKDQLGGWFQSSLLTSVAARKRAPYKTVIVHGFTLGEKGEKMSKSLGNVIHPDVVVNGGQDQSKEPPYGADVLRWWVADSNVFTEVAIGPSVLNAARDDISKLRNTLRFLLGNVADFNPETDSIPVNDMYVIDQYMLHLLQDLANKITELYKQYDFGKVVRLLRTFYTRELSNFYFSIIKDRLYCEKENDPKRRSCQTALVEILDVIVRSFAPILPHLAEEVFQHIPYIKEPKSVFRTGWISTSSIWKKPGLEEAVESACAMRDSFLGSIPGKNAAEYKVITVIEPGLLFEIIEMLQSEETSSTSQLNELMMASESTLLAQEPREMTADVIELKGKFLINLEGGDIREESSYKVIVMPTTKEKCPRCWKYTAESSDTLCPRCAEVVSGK
Chain of UniProt Q53T59 (Q53T59 whole entry, looked up): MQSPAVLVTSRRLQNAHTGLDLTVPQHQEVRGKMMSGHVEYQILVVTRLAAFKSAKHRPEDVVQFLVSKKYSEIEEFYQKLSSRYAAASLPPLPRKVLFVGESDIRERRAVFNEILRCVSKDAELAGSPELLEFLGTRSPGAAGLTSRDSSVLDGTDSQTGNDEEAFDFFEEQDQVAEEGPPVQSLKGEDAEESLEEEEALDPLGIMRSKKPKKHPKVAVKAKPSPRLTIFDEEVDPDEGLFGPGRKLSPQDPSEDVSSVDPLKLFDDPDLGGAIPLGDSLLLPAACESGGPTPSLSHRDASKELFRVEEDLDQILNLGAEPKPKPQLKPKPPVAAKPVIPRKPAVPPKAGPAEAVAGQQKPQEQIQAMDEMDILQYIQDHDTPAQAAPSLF
Chain of UniProt Q99871 (Q99871 whole entry, looked up): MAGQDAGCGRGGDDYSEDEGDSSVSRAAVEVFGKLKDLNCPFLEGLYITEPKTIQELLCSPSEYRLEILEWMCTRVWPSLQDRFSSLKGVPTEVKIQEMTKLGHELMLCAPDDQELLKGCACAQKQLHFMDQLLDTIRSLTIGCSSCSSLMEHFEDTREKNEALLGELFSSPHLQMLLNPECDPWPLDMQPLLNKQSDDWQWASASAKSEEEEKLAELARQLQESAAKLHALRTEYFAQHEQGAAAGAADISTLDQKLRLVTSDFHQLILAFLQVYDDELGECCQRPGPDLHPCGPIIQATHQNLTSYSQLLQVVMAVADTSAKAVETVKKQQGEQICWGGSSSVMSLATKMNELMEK

Compound in this assay: CC1=C2C(=CC=C1)N=C(N(C2=O)C3=CC=CC=C3C)CN4C=NC5=C(N=CN=C54)N
As to the kind of experiment: log2 fold change, soluble protein after heating vs DMSO (PISA); higher = thermal stabilisation; K562 lysate, 10 uM; active = over 0.2 and 3.5 SD of the protein, either way, in both replicates (recomputed). Put shortly:
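Soluble protein was defined as the supernatant remaining after 21,000xg for 90 min, following pooling of heated aliquots and adjustment to 0.5% NP-40 at 4°C. Before that, crude K562 extract at 1 mg/mL protein in PBS pH 7.4 with 1 mM MgCl2 was treated with 10 μM compound for 30 min and heated for 3 min across 48°C-58°C. Quantification used TMTpro 16plex LC-MS/MS with channel sums equalised, and values are log-two fold changes in thermal stability relative to solvent controls from duplicates.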
For the target GTF2A1 (UniProt P52655), the log2 fold change was -0.01 (inactive).
The value for HECTD3 (UniProt Q5T447) was 0.046 (inactive); that for IARS2 (UniProt Q9NSE4) was -0.006 (inactive); that for GLUD2 (UniProt P49448) was 0.265 (inactive).
For INTS14 (UniProt Q96SY0), the log2 fold change was -0.038 (inactive).
With HMBOX1 isoform 5 (UniProt Q6NT76), the log2 fold change is 0.055 (inactive).
The result for IGF2BP2 (UniProt Q9Y6M1) reads 0.012 (inactive); that for HDHD5 (UniProt Q9BXW7), 0.032 (inactive); that for HEATR6 (UniProt Q6AI08), 0.05 (inactive).
As to HADHB (UniProt P55084), the log2 fold change was 0.105 (inactive).
The result for GRB10 (UniProt Q13322) reads 0.024 (inactive); that for GSTZ1 (UniProt G3V4T6), -0.036 (inactive).
The value for HNRNPM (UniProt M0QZM1) was -0.01 (inactive); that for HDAC2 (UniProt Q92769) was -0.017 (inactive); that for GPA33 (UniProt Q99795) was 0.006 (inactive).
The value for IMPDH2 (UniProt P12268) was -0.007 (inactive).
Consider HDAC1 (UniProt Q13547), for which the log2 fold change was 0.001 (inactive).
The value for GLYR1 (UniProt Q49A26) was -0.128 (inactive); that for HS1BP3 (UniProt Q53T59) was -0.073 (inactive).
The result for HNRNPLL (UniProt Q8WVV9) reads 0.007 (inactive); that for ICAM2 (UniProt P13598), -0.006 (inactive); that for HADHA (UniProt P40939), 0.102 (inactive).
The value for GTF3C5 isoform 3 (UniProt Q9Y5Q8) was 0.019 (inactive).
For the target GOLPH3L (UniProt Q9H4A5), the log2 fold change is 0.022 (inactive).
The value for IRAK1 (UniProt P51617) was -0.001 (inactive); that for GSTCD (UniProt Q8NEC7) was -0.076 (inactive).
The result for IMMT (UniProt C9J406) reads 0.049 (inactive).
For the target HNRNPD isoform 2 (UniProt Q14103), the log2 fold change was -0.01 (inactive).
The value for GPR108 (UniProt Q9NPR9) was 0.005 (inactive).
The value for HAUS7 isoform 2 (UniProt Q99871) was 0.019 (inactive).
The result for GSE1 (UniProt Q14687) reads -0.002 (inactive); that for KARS1 (UniProt Q15046), 0.002 (inactive).
Regarding HELQ (UniProt Q8TDG4), the log2 fold change was 0.005 (inactive).
